Assay results as given in PubChem BioAssay.

target: Follistatin-related protein 3 (Homo sapiens) (UniProt O95633); assay: FSTL3 binders on small-molecule microarrays, primary screen, biochemical, small-molecule microarray, 635 nm fluorescence (AID 1105); settings: FSTL3 binding, higher = more signal;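 also: score merges emission near 667 nm and signal to noise per printed spot across three slides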
Sequence (O95633 whole entry, looked up): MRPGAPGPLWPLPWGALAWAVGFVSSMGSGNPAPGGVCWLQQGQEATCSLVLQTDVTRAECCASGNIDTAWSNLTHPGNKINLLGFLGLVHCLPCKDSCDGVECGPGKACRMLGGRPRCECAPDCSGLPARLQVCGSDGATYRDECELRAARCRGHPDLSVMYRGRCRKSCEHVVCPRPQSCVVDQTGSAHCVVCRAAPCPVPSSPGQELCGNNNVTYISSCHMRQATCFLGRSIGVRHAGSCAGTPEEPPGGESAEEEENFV

Row | Structure (SMILES) | composite z-score
1 | O=C(O)[C@H](Cc1ccccc1)n1cc(-c2ccccn2)nn1 | 0.333
2 | COC(=O)c1c(CC[C@@H](CO)NC(=O)N[C@H](Cn2cc(-c3ccccc3C)nn2)C(C)C)oc(C(C)=O)c1C(=O)OC | -0.806
3 | COc1ccc(NN2C(C(O)c3ccco3)C=CC3C(=O)N(C4CCCCC4)C(=O)C32)cc1 (stereo not given) | 1.49
4 | Cc1c(NC(=O)/C(C#N)=C/C=C/c2ccc(N(C)C)cc2)c(=O)n(-c2ccccc2)n1C | 0.788
5 | CN1C2C=C(CCCO)C(C3C(=O)N(C(N)=O)C(=O)C32)C1c1cccs1 (stereo not given) | -0.173
6 | CC(C)CNC(=O)[C@@]1(c2ccc([N+](=O)[O-])cc2)CC(=O)N(C2CCCCC2)[C@@H]1c1ccc(CO)cc1I | -0.16
7 | COCCOC(=O)N1C(=O)[C@@]2(c3cc(C#CC4(O)CCCCCC4)ccc31)[C@H](C(N)=O)[C@H]1C(=O)O[C@H](c3ccccc3)[C@H](c3ccccc3)N1[C@@H]2c1ccc(O)cc1 | 1.28
8 | COC(=O)[C@@]1(Cc2ccccc2)[C@H]2c3cc(C(=O)N4CCCC4)n(Cc4cc(F)cc5c4OCOC5)c3C[C@H]2CN1C(=O)c1ccccc1 | 0.286
9 | CCOC(=O)C[C@H]1[C@H](OC(=O)c2ccccc2-c2ccccc2)[C@@H](NC(=O)CC(C)C)c2cc(OCCCO)ccc2N1C(=O)c1ccc2ccccc2n1 | 0.368
10 | C=CCN1Cc2ccccc2C[C@@]2(N=C(c3ccc(OCCCO)cc3)O[C@H]2c2ccccc2)C1=O | 0.363
11 | COCCOC(=O)N1C(=O)[C@@]2(c3cc(C#CC4(O)CCCCCC4)ccc31)[C@H](C(=O)N1CCCCCCC1)[C@H]1C(=O)O[C@H](c3ccccc3)[C@H](c3ccccc3)N1[C@@H]2c1ccc(OCCO)cc1 | 1.62
12 | CN1C(=O)C2C=CC(C(O)c3c(F)cccc3Cl)N(Nc3ccccc3)C2C1=O (stereo not given) | 0.71
13 | CCCC=C(CCC)[C@@H](NP(=O)(c1ccccc1)c1ccccc1)c1ccc(C(F)(F)F)cc1 | -0.354
14 | O=C1O[C@@H](c2ccccc2)[C@@H](c2ccccc2)N2[C@@H](c3ccc(O)cc3)[C@]3(C(=O)Nc4ccc(C#CCCO)cc43)[C@@H](C(=O)NC[C@H](O)c3ccccc3)[C@H]12 | -0.802
15 | CCN(CC)c1ccc(N2CC=CC34O[C@@H]5/C=C\CCC(C)OC(=O)C5[C@H]3C(=O)N(CCO)[C@@H]4C2=O)cc1 (stereo not given in full) | -0.421
16 | Cc1ccc(S[C@]2(C(=O)NCCN3CCOCC3)CC(=O)N(Cc3ccccc3C(F)(F)F)[C@@H]2c2ccc(CO)cc2I)cc1 | -1.13
17 | C=CCNC(=O)[C@@H]1[C@H]2C(=O)O[C@H](c3ccccc3)[C@H](c3ccccc3)N2[C@H](c2ccc(OCCO)cc2)[C@@]12C(=O)N(C(=O)OCCOC)c1ccc(C#CC3=CCCCC3)cc12 | 1.06
18 | COC(=O)[C@@]1(Cc2ccccc2)[C@H]2c3cc(C(=O)N4CCCC4)[nH]c3C[C@H]2CN1C(=O)c1ccccc1 | -0.444

Row | Structure (SMILES) | composite z-score
19 | C=CCOC(=O)[C@@H]1[C@H]2C(=O)O[C@H](c3ccccc3)[C@H](c3ccccc3)N2[C@H](c2ccc(OCCOC(=O)[C@H]3C[C@H]4C(=O)N[C@@H](CCCC[N+](C)(C)C)C(=O)N4[C@H]3c3ccc(O)cc3)cc2)[C@@]12C(=O)Nc1ccc(I)cc12 | 1.51
20 | COc1c(C)cc(-c2cc3c(c(Cc4ccccc4)n2)[Si](C(C)C)(C(C)C)OC3)cc1C | 0.235
21 | COCCOC(=O)N1C(=O)[C@@]2(c3cc(C#CC4(O)CCCCCC4)ccc31)[C@H](c1ccccc1OCCO)N1[C@H](c3ccccc3)[C@H](c3ccccc3)OC(=O)[C@H]1[C@@H]2C(N)=O | 1.14
22 | CC(C)C(O)C1C=CC2C(=O)N(C)C(=O)C2N1Nc1ccccc1 (stereo not given) | 0.439
23 | CC(=O)N1Cc2ccccc2C[C@]2(N=C(c3ccc(OCCCO)cc3)O[C@@H]2c2ccccc2)C1=O | 0.33
24 | CCOC(=O)[C@@H]1[C@@H]2C(=O)N(CC)C(=O)[C@@H]2C[C@@H]1Sc1ccccc1 | 0.446
25 | O=C1OCCC=C[C@H]2OC34C=CCN(c5ccc(Cl)cc5)C(=O)[C@H]3N(CCCCCO)C(=O)[C@@H]4C12 (stereo not given in full) | -0.713
26 | COc1ccc(CCNC(=O)[C@@]2(Sc3ccc(C)cc3)CC(=O)N(Cc3cc(C(F)(F)F)cc(C(F)(F)F)c3)[C@@H]2c2ccc(CO)cc2I)cc1 | -0.0666
27 | COC(=O)[C@@]1(Cc2ccc(OC)cc2)[C@H]2c3cc(C(=O)N4CCCC4)n(CCc4cc5ccccc5[nH]4)c3C[C@H]2CN1C(=O)c1ccccc1 | 1.2
28 | COc1ccc(NN2C(C(O)c3ccccn3)C=CC3C(=O)N(C4CCCCC4)C(=O)C32)cc1 (stereo not given) | 1.16
29 | CN(C)CCCCNC(=O)[C@H]1C[C@H]2C(=O)N[C@@H](CCCCN(C)C)C(=O)N2[C@H]1c1cccc(OCCO)c1 | 1.11
30 | CC(C)(C)OC(=O)CC[C@]1(C(=O)O)N=C(c2ccc(OCCCO)cc2)O[C@H]1c1ccccc1 | -0.121
31 | COCCOC(=O)N1C(=O)[C@@]2(c3cc(C#Cc4ccc(OC)cc4)ccc31)[C@H](C(=O)NC[C@H](O)c1ccccc1)[C@H]1C(=O)O[C@H](c3ccccc3)[C@H](c3ccccc3)N1[C@@H]2c1ccc(O)cc1 | 1.41
32 | C[C@]1(C(=O)NC2CC2)c2ccccc2C(=O)N(Cc2ccc(OC(F)(F)F)cc2)[C@H]1c1ccc(CO)cc1 | -0.409
33 | C=CC[C@@]1(C(=O)O)N=C(c2ccc(OCCCO)cc2)O[C@@H]1c1ccccc1 | -1.15
34 | COC(=O)C1(Cc2ccccc2)C=C2C(=C(C(C)C)C(=O)C2C)CN1 (stereo not given) | -0.482
35 | COc1ccc(C#Cc2ccc3c(c2)[C@]2(C(=O)N3)[C@H](C(=O)N3CCc4cc(OC)c(OC)cc4C3)[C@H]3C(=O)O[C@H](c4ccccc4)[C@H](c4ccccc4)N3[C@@H]2c2ccc(O)cc2)cc1 | 0.957
